Measurements: PubChem BioAssay AID504332 (National Center for Advancing Translational Sciences (NCATS), 2011)
Several values for one entry are separate records, joined by “and”; a condition that tells them apart may be missing. Equal values may be shown once. Among all 350,000 compounds or so, about 31,000 (8.9%) were called active. Not shown: some 15% with an inconclusive outcome. The call rests on the fitted dose curve; in most records, active means well fitted inhibition curve with a large enough effect; inconclusive means small, poorly fitted or top-dose-only effect; inactive means no such curve, though single readings can be large or run the other way. The list comes from a sample in which actives are over-represented; it also holds similar structures and randomly drawn compounds. Some structures have more than one record in an assay (separate samples or runs), and their calls can disagree.
Further: nearly all actives have a fitted effect of over 75% in size.
On the % scale 0 is the no-effect control and ±100 the full control effect; potency means the concentration at half of the fitted maximal effect.

What follows are molecules tested against Histone-lysine N-methyltransferase EHMT2 (Homo sapiens) (UniProt Q96KQ7) (assay: qHTS Assay for Inhibitors of Histone Lysine Methyltransferase G9a). Conditions: G9a H3K9 monomethylation, AlphaScreen, 2 h; series mostly up to 102 µM; activity, negative = inhibition: at the top concentration.
Sequence of Histone-lysine N-methyltransferase EHMT2 (Homo sapiens) (Q96KQ7 913-1193 limits assumed): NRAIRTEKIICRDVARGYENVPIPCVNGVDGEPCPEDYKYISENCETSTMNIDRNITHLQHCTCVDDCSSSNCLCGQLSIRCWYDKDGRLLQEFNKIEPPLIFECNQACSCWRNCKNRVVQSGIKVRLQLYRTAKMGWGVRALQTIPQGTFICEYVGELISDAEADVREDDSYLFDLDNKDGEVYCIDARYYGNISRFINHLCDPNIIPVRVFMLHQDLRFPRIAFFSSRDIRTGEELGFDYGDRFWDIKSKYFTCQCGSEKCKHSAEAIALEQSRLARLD
Method in brief: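 Using a bead-based AlphaScreen, monomethylated H3K9 product from 2 h room-temperature reactions (G9a 20 nM, peptide 500 nM, SAM 20 uM) was detected with 0.5 ug/mL rabbit anti-H3K9me1 antibody.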
`COc1cccc(C(=O)N2C[C@H]3C[C@@H](C2)c2cccc(=O)n2C3)c1` was tested, and the “activity, negative = inhibition” value was 1.87% [at 12.7 µM] (inactive).
With `NC(=O)Nc1cccc(C(F)(F)F)c1` the activity, negative = inhibition was 2.76% [at 59 µM] (inactive).
`CCOC(=O)C1SC2(C(F)(F)C(F)F)CC1(O)c1c(c(OC)c3occc3c1OC)O2` (configuration not stated) was tested, and the activity, negative = inhibition was “inactive”.
In the case of `COc1ccccc1CN1CCN(C(=O)Cc2ccccc2)CC1`, the Potency was 17.8 µM (active).
For `CCOC(=O)C(O)(c1ccc(N=Cc2ccccc2O)c(C)c1)C(F)(F)F` (configuration not stated), the “activity, negative = inhibition” value was 14.5% (inactive).
For `Cc1ccc(N(C)C(=O)Oc2cccc3ccc(C)nc23)cc1`, the “activity, negative = inhibition” value was 31.5% (inactive).
With `CC(=O)Nc1ccccc1C(=O)OCC(=O)c1cccc2ccccc12` the activity, negative = inhibition was 2.62% [at 59 µM] (inactive).
`CNC(=O)O/N=C(\N)Cc1csc2ccccc12` was tested, and the activity, negative = inhibition was 20.1% [at 59 µM] (inactive).
`CC(C)(O)c1[se]c2ccccc2c1I` was tested, and the “activity, negative = inhibition” value was -25.9% (inactive).
With `C=CCN1CCC2(C)c3cc(O)ccc3CC1[C@@H]2C` (some centres not stated) the “activity, negative = inhibition” value was 35.6% [at 59 µM] (inactive).
In the case of `CCN1CCN(C(=O)Cc2coc3cc(C)cc(C)c23)CC1`, the “activity, negative = inhibition” value was -6.19% [at 59 µM] (inactive).
`CCOC(=O)C(O)(c1ccc(NC(=O)c2ccco2)c(OC)c1)C(F)(F)F` (configuration not stated) was tested, and the “activity, negative = inhibition” value was -45.5% [at 2.33 µM] (inactive).
In the case of `Cc1nnc(NC(=O)c2cccn(Cc3cccc(F)c3)c2=O)s1`, the “activity, negative = inhibition” value was 12.5% [at 59 µM] (inactive).
With `Cc1ccc(-n2c(O)c(C=NCC3CCCO3)c(=O)[nH]c2=O)c(C)c1` (configuration not stated) the activity, negative = inhibition was 48.7% [at 12.7 µM] (inactive).
In the case of `COC(=O)N1C(c2ccccc2)C1c1ccccc1` (configuration not stated), the “activity, negative = inhibition” value was 35.5% (inactive).
In the case of `CCCCCCN=C(CC)c1c(O)n(CCCC)c(=O)[nH]c1=O`, the “activity, negative = inhibition” value was -24.6% [at 12.7 µM] (inactive).
For `c1ccc(CN2CC[C@@]3(CCCNC3)C2)cc1`, the activity, negative = inhibition was -24.8% [at 12.7 µM] (inactive).
`CCC1(C)CC(=O)NC1=O` (configuration not stated) was tested, and the “activity, negative = inhibition” value was 28.2% [at 12.7 µM] (inactive).
`O=C1c2ccccc2NC(c2ccccc2O)N1NS(=O)(=O)c1ccccc1` (configuration not stated) was tested, and the “activity, negative = inhibition” value was -19.9% (inactive).
For `CCN(CC)C(=O)c1ccc(NC(=O)c2cc(-n3cnnc3)ccc2Cl)cc1`, the “activity, negative = inhibition” value was -47.2% [at 12.7 µM] (inactive).
For `CCC(C)C(=O)O[C@@H]1C[C@@]2(C)C(c3ccoc3)OC(=O)CC23OC2(C)O[C@@]14[C@@]1(C)C(CC(=O)OC)C5(C)CC1(O)C(O)(C5OC(=O)C1(C)OC1C)C(OC(C)=O)[C@@]34O2` (some centres not stated), the activity, negative = inhibition was -36.9% [at 2.33 µM] (inactive).
`O=C(OCC1O[C@@H](OC(=O)c2cc(O)c(O)c(O)c2)[C@@H](OC(=O)c2cc(O)c(O)c(O)c2)[C@@H](OC(=O)c2cc(O)c(O)c(O)c2)[C@@H]1OC(=O)c1cc(O)c(O)c(O)c1)c1cc(O)c(O)c(O)c1` (some centres not stated) was tested, and the Potency was 50.1 µM (active).
`O=c1c2ccccc2nc(-c2ccccc2)n1-c1ccccn1` was tested, and the activity, negative = inhibition was 0.769% [at 0.501 µM] (inactive).
For `CNC(=O)N(C)c1nnc(C(C)(C)C)s1`, the activity, negative = inhibition was -1.28% [at 12.7 µM] (inactive).
With `CC(c1ccccc1)(c1ccccc1)c1ccncc1` the “activity, negative = inhibition” value was 19.7% (inactive).
For `COc1ccc(C(=O)CC2C(=O)N(C)C(=O)N(C)C2=O)cc1`, the Potency was 2.24 µM (active).
In the case of `COc1ccc(C(=O)C2CCCN(Cc3ccc(C)s3)C2)cc1OC` (configuration not stated), the “activity, negative = inhibition” value was -23.9% (inactive).
`Cc1ccc(-n2c(-c3ccc([N+](=O)[O-])cc3)nc3ccccc3c2=O)cc1` was tested, and the “activity, negative = inhibition” value was 7.18% [at 59 µM] (inactive).
In the case of `CC(Cc1cccs1)NCc1ccc(Cl)cc1` (configuration not stated), the “activity, negative = inhibition” value was -3.26% (inactive).
With `CN1CCC(N(C)Cc2cccnc2)CC1` the Potency was 3.16 µM (active).
For `CC[N+](C)(CC)CCC[n+]1c(-c2ccccc2)c2cc(N)ccc2c2ccc(N)cc21`, the Potency was 5.01 µM (active).
With `O=C(Nc1cccc(F)c1)N1CC[C@@]2(CCCN(C(=O)Oc3ccccc3)C2)C1` the activity, negative = inhibition was -11.3% [at 12.7 µM] (inactive).
`COc1ccccc1N1CCN(C(CNC(=O)Oc2ccccc2)c2cccnc2)CC1` (configuration not stated) was tested, and the “activity, negative = inhibition” value was 4.58% (inactive).
For `Cc1ccsc1C(=O)C1CCCN(Cc2ccc(O)cc2)C1` (configuration not stated), the “activity, negative = inhibition” value was -12% (inactive).
`COCCNC(=O)CN1C2CCC1CC(O)(c1cccnc1)C2` (configuration not stated) was tested, and the “activity, negative = inhibition” value was -5.11% (inactive).
In the case of `Cn1c(O)c(C=NCCCC(=O)O)c(=O)n(C)c1=O`, the “activity, negative = inhibition” value was -19.8% (inactive).
In the case of `C/C(CCc1c[nH]c2ccccc12)=N\O`, the activity, negative = inhibition was 13.7% [at 12.7 µM] (inactive).
In the case of `CCN(N=Nc1nonc1OC)c1nonc1OC`, the activity, negative = inhibition was 22.1% [at 59 µM] (inactive).
In the case of `Cc1cc2ccccn2c1C(C[N+](=O)[O-])c1c(F)cccc1Cl` (configuration not stated), the Potency was 44.7 µM (active).
In the case of `O=C1C2(Cl)C3(Cl)C4(Cl)C(Cl)(Cl)C5(Cl)C3(Cl)C1(Cl)C5(Cl)C24Cl` (configuration not stated), the “activity, negative = inhibition” value was -1.92% [at 0.501 µM] (inactive).
For `CC(Cc1ccccc1)NC=O` (configuration not stated), the activity, negative = inhibition was 2.33% [at 12.7 µM] (inactive).
For `CC(C)c1ccc(OCC(=O)N2CCCN(C)CC2)cc1`, the “activity, negative = inhibition” value was -4.39% (inactive).
For `CCN(CC)C(=O)c1ccc(NC(=O)c2sccc2-c2ccccc2)cc1`, the “activity, negative = inhibition” value was -8.18% (inactive).
With `CCN1C[C@]2(COC)C(O)C[C@H](OC)[C@@]34C5C[C@]6(O)C(OC)C(O)[C@](OC(C)=O)(C5C6OC(=O)c5ccccc5)C(C(OC)C23)C14` (some centres not stated) the “activity, negative = inhibition” value was -10.7% [at 2.33 µM] (inactive).
`CN(C)c1nc(N(C)C)nc(N(C#N)CCCl)n1` was tested, and the Potency was 39.8 µM (active).
`Cc1ccc(C)c(NC2=NCCCS2)c1` was tested, and the “activity, negative = inhibition” value was -38.9% (inactive).
With `COc1ccc(CNCCc2ccc3c(c2)OCO3)c(OC)c1OC` the Potency was 8.91 µM (active).
With `C[C@H]1CC[C@@]2(NC1)O[C@@H]1C[C@H]3[C@@H]4CC=C5C[C@@H](O)CC[C@]5(C)[C@@H]4CC[C@]3(C)[C@@H]1[C@@H]2C` the activity, negative = inhibition was 18.8% [at 21.5 µM] (inactive).
`Cc1cccc(-n2c(O)c(C=NC34CN5CN(CN(C5)C3)C4)c(=O)[nH]c2=O)c1` was tested, and the Potency was 50.1 µM (active).
`COc1ccccc1OC(=O)c1ccc(C)c(S(=O)(=O)N2CCOCC2)c1` was tested, and the “activity, negative = inhibition” value was 12.8% (inactive).
In the case of `Cc1cccc(OP(=O)(Oc2cccc(C)c2)OC(c2ccccc2)C(F)(F)F)c1` (configuration not stated), the “activity, negative = inhibition” value was 170% (inactive).
In the case of `CN(C)CCN(CC1CCCN(Cc2ccccc2F)C1)C(=O)Cc1ccc(F)c(F)c1` (configuration not stated), the “activity, negative = inhibition” value was 21.8% (inactive).
For `CC(=O)NC(=O)NC(C)Cc1ccccc1` (configuration not stated), the “activity, negative = inhibition” value was 4.15% (inactive).
For `CN1CCC(OC(=O)c2cccc(F)c2)CC1`, the “activity, negative = inhibition” value was -16% (inactive).
In the case of `C[N+]1(C)CCOC(O)(c2ccc(-c3ccc(C4(O)C[N+](C)(C)CCO4)cc3)cc2)C1` (configuration not stated), the Potency was “inactive and 50.1 µM (active) and 20 µM (active)”.
`Cn1cc(C(=O)OCC(=O)N2CCCC2)c2ccccc21` was tested, and the “activity, negative = inhibition” value was 17.1% [at 12.7 µM] (inactive).
With `CC(=O)N(C1=NCCCS1)c1ccccc1F` the “activity, negative = inhibition” value was 1.9% (inactive).
In the case of `OC1/C(=C/c2ccc(C(F)(F)F)cc2)N2CCC1CC2` (configuration not stated), the “activity, negative = inhibition” value was 2.96% (inactive).
`O=C(CN1CCCC1=O)NCCc1ccccc1` was tested, and the activity, negative = inhibition was 27.1% [at 12.7 µM] (inactive).
For `Cc1ccc(C(C)C)c(OCC(=O)N2CCN(CC(=O)N3CCOCC3)CC2)c1`, the “activity, negative = inhibition” value was 28.3% [at 12.7 µM] (inactive).
With `CCOc1ccc(CN(CCCl)CCCl)cc1C(=O)OC` the activity, negative = inhibition was 16.9% [at 0.501 µM] (inactive).
For `CCOC(=O)C1CCN(Cc2coc3ccc(Cl)cc3c2=O)CC1`, the Potency was 3.16 µM (active).
